Assay results published in the supplement of paper PMC11865577.
Where a name gives a salt, the structure may show the parent alone.

Legend:
Assay in all cases: normalised indicator fluorescence (fraction of RNA + indicator signal without compound); higher = less displacement of indicator (weaker competition)
Details in all cases: compound concentration: 5 uM, 30 min
[1] = system: SARS-CoV-2 low-rank motif (SARS-low)
In short: (§1)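 Values are ratios: indicator fluorescence, less a buffer-plus-indicator blank, over the RNA-plus-indicator signal with no compound, as the mean of two independent experiments. This displacement screen used TO-PRO-1 or TO-PRO-3 with RNA in 96-well plates, in 20 mM phosphate pH 7.0, 20 mM NaCl, 80 mM KCl. Compounds went in at about 5 uM final, and readings were taken after 30 min on an Infinite 200 PRO at 485 or 620 nm excitation.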

[2] = system: hsa-mir-191 loop
In short: as §1

[3] = system: hsa-mir-21 loop
In short: as §1

[4] = system: hsa-mir-221 loop
In short: as §1

[5] = system: hsa-mir-374a loop
In short: as §1

[6] = system: hsa-mir-6850 loop
In short: as §1

[7] = indicator: TO-PRO-1 0.1 uM, RNA concentration: 0.1 uM
[8] = indicator: TO-PRO-3 0.5 uM, RNA concentration: 0.5 uM

CC1(C)OC(=O)C=C[C@]2(C)[C@H]3CC[C@@]4(C)[C@H](c5ccoc5)OC(=O)[C@H]5O[C@]54[C@]3(C)C(=O)C[C@@H]12 [Obacunone]
normalised indicator fluorescence [1, 7]: 1.14 | normalised indicator fluorescence [1, 8]: 0.991

COc1nccnc1NS(=O)(=O)c1ccc(NC(=O)/C=C/c2ccc([N+](=O)[O-])s2)cc1 [Necrosulfonamide]
normalised indicator fluorescence [1, 7]: 1.16 | normalised indicator fluorescence [1, 8]: 0.996

O=C(Nc1nc2ccc(NC(=O)C34CC5CC(CC(C5)C3)C4)cc2s1)c1ccccc1
normalised indicator fluorescence [1, 7]: 1.49 | normalised indicator fluorescence [1, 8]: 1.12

CCNC(=O)c1noc(-c2cc(Cl)c(O)cc2O)c1-c1ccc(OC)cc1
normalised indicator fluorescence [1, 7]: 1.27 | normalised indicator fluorescence [1, 8]: 1.43

NC(=O)c1ccc(N(C(N)=O)c2c(F)cccc2F)nc1-c1ccc(F)cc1F
normalised indicator fluorescence [1, 7]: 1.28 | normalised indicator fluorescence [1, 8]: 1.21

CC1=NN(c2ccccc2)C(=O)C1 [Edaravone]
normalised indicator fluorescence [1, 7]: 1.13 | normalised indicator fluorescence [1, 8]: 1.32

CCNC(=O)c1noc(-c2cc(C(C)C)c(O)cc2O)c1-c1ccc(CN2CCOCC2)cc1 [Luminespib]
normalised indicator fluorescence [1, 7]: 1.01 | normalised indicator fluorescence [1, 8]: 1.09

O=C1CCc2ccccc2C1 [Beta-Tetralone]
normalised indicator fluorescence [1, 7]: 1.19 | normalised indicator fluorescence [1, 8]: 1.2

CN(C)CCCN1c2ccccc2CCc2ccc(Cl)cc21 [Clomipramine hydrochloride]
normalised indicator fluorescence [1, 7]: 1.07 | normalised indicator fluorescence [1, 8]: 1.13

COC1=C(OC)C(=O)C(CCCCCCCCCCO)=C(C)C1=O [Idebenone]
normalised indicator fluorescence [1, 7]: 1.21 | normalised indicator fluorescence [1, 8]: 1.12

CCc1cc(C(N)=S)ccn1 [Ethinamide]
normalised indicator fluorescence [1, 7]: 1.15 | normalised indicator fluorescence [1, 8]: 1.12

O=c1ncn2nc(Sc3ccc(F)cc3F)ccc2c1-c1c(Cl)cccc1Cl [Neflamapimod]
normalised indicator fluorescence [1, 7]: 1.2 | normalised indicator fluorescence [1, 8]: 1.17

COc1ccc(-c2coc3cc(O)ccc3c2=O)cc1O [Calycosin]
normalised indicator fluorescence [1, 7]: 1.4 | normalised indicator fluorescence [1, 8]: 1.09

COc1ccc(O)cc1 [4-Methoxyphenol]
normalised indicator fluorescence [1, 7]: 1.12 | normalised indicator fluorescence [1, 8]: 1.27

O=C(O)/C=C/c1ccc(Cn2ccnc2)cc1 [Ozagrel hydrochloride]
normalised indicator fluorescence [1, 7]: 1.1 | normalised indicator fluorescence [1, 8]: 1.09

CO[C@H]1/C=C/O[C@@]2(C)Oc3c(C)c(O)c4c(c3C2=O)C2=NC3(CCN(CC(C)C)CC3)NC2=C(NC(=O)/C(C)=C\C=C\[C@H](C)[C@H](O)[C@@H](C)[C@@H](O)[C@@H](C)[C@H](OC(C)=O)[C@@H]1C)C4=O [Rifabutin]
normalised indicator fluorescence [1, 7]: 1.1 | normalised indicator fluorescence [1, 8]: 1.16

CC(C)=CCC[C@](C)(O[C@@H]1O[C@H](CO)[C@@H](O)[C@H](O)[C@H]1O)[C@H]1CC[C@]2(C)[C@@H]1[C@H](O)C[C@@H]1[C@@]3(C)CC[C@H](O)C(C)(C)[C@@H]3[C@@H](O[C@@H]3O[C@H](CO)[C@@H](O)[C@H](O)[C@H]3O[C@@H]3OC[C@@H](O)[C@H](O)[C@H]3O)C[C@]12C [Notoginsenoside R1]
normalised indicator fluorescence [1, 7]: 1.23 | normalised indicator fluorescence [1, 8]: 1.26

CC1=C[C@]2(O)O[C@@]3(CC2=C(C)C)[C@@H](C)CC[C@@H]13 [Curcumenol]
normalised indicator fluorescence [1, 7]: 1.11 | normalised indicator fluorescence [1, 8]: 1.05

C[S+]([O-])c1ccc(-c2nc(-c3ccc(F)cc3)c(-c3ccncc3)[nH]2)cc1 (stereo not drawn)
normalised indicator fluorescence [1, 7]: 1.04 | normalised indicator fluorescence [1, 8]: 0.92

CC1(C)CC(=O)c2c(C(F)(F)F)nn(-c3ccc(C(N)=O)c(N[C@H]4CC[C@H](O)CC4)c3)c2C1
normalised indicator fluorescence [1, 7]: 1.02 | normalised indicator fluorescence [1, 8]: 1.08

CC(=O)c1ccc(S(=O)(=O)NC(=O)NC2CCCCC2)cc1 [Acetohexamide]
normalised indicator fluorescence [1, 7]: 0.998 | normalised indicator fluorescence [1, 8]: 1.12

O=C(Nc1ccc2[nH]nc(-c3ccncc3)c2c1)[C@@H]1CCN(CC(=O)N2CCN(c3ccc(-c4ncccn4)cc3)CC2)C1
normalised indicator fluorescence [1, 7]: 1.11 | normalised indicator fluorescence [1, 8]: 1.26

O=c1ccc2ccc(O)cc2o1 [7-Hydroxycoumarin]
normalised indicator fluorescence [1, 7]: 1.25 | normalised indicator fluorescence [1, 8]: 1.16

CN(NC(=O)CC(=O)NN(C)C(=S)c1ccccc1)C(=S)c1ccccc1 [Elesclomol]
normalised indicator fluorescence [1, 7]: 1.17 | normalised indicator fluorescence [1, 8]: 1.25

NC(=O)c1ccccc1Nc1ccnc(Nc2cccc(O)c2)n1
normalised indicator fluorescence [1, 7]: 1.1 | normalised indicator fluorescence [1, 8]: 1.06

C[C@@H]1O[C@@H](O[C@H]2[C@H](Oc3cc(O)c4c(c3)O[C@H](c3ccc(O)cc3)CC4=O)O[C@H](CO)[C@@H](O)[C@@H]2O)[C@H](O)[C@H](O)[C@H]1O [Naringin]
normalised indicator fluorescence [1, 7]: 1.14 | normalised indicator fluorescence [1, 8]: 1.13

CC1=CC(=O)c2c(O)cccc2C1=O [Plumbagin]
normalised indicator fluorescence [1, 7]: 1.22 | normalised indicator fluorescence [1, 8]: 1.02 | normalised indicator fluorescence [2, 7]: 1.02 | normalised indicator fluorescence [2, 8]: 1.01 | normalised indicator fluorescence [3, 7]: 0.979 | normalised indicator fluorescence [3, 8]: 0.979 | normalised indicator fluorescence [4, 7]: 1.02 | normalised indicator fluorescence [4, 8]: 1.05 | normalised indicator fluorescence [5, 7]: 1.17 | normalised indicator fluorescence [5, 8]: 1.15 | normalised indicator fluorescence [6, 7]: 0.922 | normalised indicator fluorescence [6, 8]: 1.01

CC(C)N(CCCCOCC(=O)NS(C)(=O)=O)c1cnc(-c2ccccc2)c(-c2ccccc2)n1 [Selexipag]
normalised indicator fluorescence [1, 7]: 1.21 | normalised indicator fluorescence [1, 8]: 1.13

COC1=CC(=O)c2ccccc2C1=O [2-Methoxynaphthoquinone]
normalised indicator fluorescence [1, 7]: 1.19 | normalised indicator fluorescence [1, 8]: 1.12

COc1ccc([C@@H]2OC[C@H]3[C@@H]2CO[C@@H]3c2ccc(O[C@@H]3O[C@H](CO)[C@@H](O)[C@H](O)[C@H]3O)c(OC)c2)cc1OC [Forsythin]
normalised indicator fluorescence [1, 7]: 1.1 | normalised indicator fluorescence [1, 8]: 1.16

Oc1cc(O)c2c(c1)O[C@H](c1ccc(O)c(O)c1)[C@@H](O)C2 [(+)-Catechin Hydrate]
normalised indicator fluorescence [1, 7]: 0.966 | normalised indicator fluorescence [1, 8]: 1.16

Cc1cc(NC(=O)c2cccc(NC(=O)/C=C/CN(C)C)c2)ccc1Nc1nccc(-c2cccnc2)n1
normalised indicator fluorescence [1, 7]: 0.999 | normalised indicator fluorescence [1, 8]: 1.14

O=c1c(O)c(-c2cc(O)c(O)c(O)c2)oc2cc(O)cc(O)c12 [Myricetin]
normalised indicator fluorescence [1, 7]: 0.808 | normalised indicator fluorescence [1, 8]: 0.0645

O=C(O)/C=C/c1ccc(Cn2ccnc2)cc1 [Ozagrel]
normalised indicator fluorescence [1, 7]: 1.09 | normalised indicator fluorescence [1, 8]: 1.21

O=c1cc(-c2ccccc2)oc2cc(O)c(O)c(O)c12 [Baicalein]
normalised indicator fluorescence [1, 7]: 0.791 | normalised indicator fluorescence [1, 8]: 0.739

C/C1=C/CC[C@H](C)C(=O)C[C@@H](C(C)C)C(=O)C1 [Curdione]
normalised indicator fluorescence [1, 7]: 1.15 | normalised indicator fluorescence [1, 8]: 1.1

O=C(O)C(O)Cc1ccc(O)c(O)c1 (stereo not drawn) [Sodium Danshensu]
normalised indicator fluorescence [1, 7]: 0.934 | normalised indicator fluorescence [1, 8]: 0.931

C[C@@H]1O[C@@H](Oc2c(-c3cc(O)c(O)c(O)c3)oc3cc(O)cc(O)c3c2=O)[C@H](O)[C@H](O)[C@H]1O [Myricetrin]
normalised indicator fluorescence [1, 7]: 0.999 | normalised indicator fluorescence [1, 8]: 1.07

CCCC(C(=O)OCCN(CC)CC)(c1ccccc1)c1ccccc1 [Proadifen hydrochloride]
normalised indicator fluorescence [1, 7]: 1.28 | normalised indicator fluorescence [1, 8]: 1.04

COc1ccc(C(=C2C(=O)Nc3ccccc32)c2ccc(OC)cc2)cc1
normalised indicator fluorescence [1, 7]: 1.38 | normalised indicator fluorescence [1, 8]: 1.17

O=C1C[C@@H](c2ccc(O)cc2)Oc2cc(O)cc(O)c21 [Naringenin]
normalised indicator fluorescence [1, 7]: 1.03 | normalised indicator fluorescence [1, 8]: 1.12

O=c1c(O)c(-c2ccccc2)oc2cc(O)cc(O)c12 [Galangin]
normalised indicator fluorescence [1, 7]: 1.12 | normalised indicator fluorescence [1, 8]: 1.28

COc1ccc2c(c[n+](C)c3c4cc5c(cc4ccc23)OCO5)c1OC [Chelerythrine chloride]
normalised indicator fluorescence [1, 7]: 1.46 | normalised indicator fluorescence [1, 8]: 0.807 | normalised indicator fluorescence [2, 7]: 0.626 | normalised indicator fluorescence [2, 8]: 0.656 | normalised indicator fluorescence [3, 7]: 0.586 | normalised indicator fluorescence [3, 8]: 0.724 | normalised indicator fluorescence [4, 7]: 0.568 | normalised indicator fluorescence [4, 8]: 0.592 | normalised indicator fluorescence [5, 7]: 1.01 | normalised indicator fluorescence [5, 8]: 1.02 | normalised indicator fluorescence [6, 7]: 0.335 | normalised indicator fluorescence [6, 8]: 0.494

COc1c(C)cnc(Cn2cnc3c(Cl)nc(N)nc32)c1C
normalised indicator fluorescence [1, 7]: 1.13 | normalised indicator fluorescence [1, 8]: 1.17
